High-throughput results (PubChem BioAssay)
PAFAH1B3 inh: inhibitors of human PAFAH1B3 | Q15102 | recombinant PAFAH1B3, FP-rhodamine probe, fluorescence polarization | inhibition, % at 3.39 µM | 0.28% of 340,000 active;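 active = inhibition above the screen-wide average of all tested compounds plus 3 SD, cut at about 25% in these data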;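 also: 0% = enzyme with DMSO only and 100% = wells lacking PAFAH1B3 protein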
PAFAH1B2 FP inh: blocks human PAF acetylhydrolase 1b catalytic subunit 2; inhibition, % at 3.39 µM; P68402; recombinant PAFAH1B2, FP-rhodamine activity probe, fluorescence polarization; AID 492953; 1.2% of 340,000 active;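 active = inhibition above the mean of all tested compounds plus 3 SD, cut at about 24% in these data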;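 also: 0% = enzyme with DMSO and 100% = wells lacking PAFAH1B2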
Target sequence (P68402 whole entry, looked up): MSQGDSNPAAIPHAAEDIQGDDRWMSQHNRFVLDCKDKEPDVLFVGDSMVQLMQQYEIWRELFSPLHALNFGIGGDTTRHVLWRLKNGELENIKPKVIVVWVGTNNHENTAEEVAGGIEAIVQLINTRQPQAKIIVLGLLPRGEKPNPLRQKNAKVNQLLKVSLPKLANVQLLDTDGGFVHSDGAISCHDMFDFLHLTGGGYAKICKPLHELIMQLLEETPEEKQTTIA
PKA-R1A activ: activates the PKA-R1A holoenzyme complex; 0.083% of 340,000 active; activation, % at 11.4 µM; P00514+P68181; PKA-R1A dissociation, Cy5-IP20 fluorescence polarization; scaled: DMSO 0%, 113 µM cGMP 100%; AID 504707;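 active = percent activation above the mean of all tested compounds plus 3 SD, cut at about 19% in these data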;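 also: higher means more PKAc released from R1A so a rise in polarization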
PKA-R2B activ: PKA-R2B complex activation | P22694+P31323 | PKA-R2B holoenzyme dissociation, Cy5-IP20 fluorescence polarization; R2B truncated from residue 108, S112A mutant; 0% DMSO only, 100% 113 µM cGMP | activation, % at 11.4 µM | 0.079% of 340,000 active | AID 504700;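 active = activation above a cutoff set at the mean over all compounds plus 3 SD, cut at about 18% in these data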;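 also: higher means more holoenzyme dissociation and a rise in polarization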
Target sequence (P31323 whole entry, looked up, other chains not shown, the tested form may be a part): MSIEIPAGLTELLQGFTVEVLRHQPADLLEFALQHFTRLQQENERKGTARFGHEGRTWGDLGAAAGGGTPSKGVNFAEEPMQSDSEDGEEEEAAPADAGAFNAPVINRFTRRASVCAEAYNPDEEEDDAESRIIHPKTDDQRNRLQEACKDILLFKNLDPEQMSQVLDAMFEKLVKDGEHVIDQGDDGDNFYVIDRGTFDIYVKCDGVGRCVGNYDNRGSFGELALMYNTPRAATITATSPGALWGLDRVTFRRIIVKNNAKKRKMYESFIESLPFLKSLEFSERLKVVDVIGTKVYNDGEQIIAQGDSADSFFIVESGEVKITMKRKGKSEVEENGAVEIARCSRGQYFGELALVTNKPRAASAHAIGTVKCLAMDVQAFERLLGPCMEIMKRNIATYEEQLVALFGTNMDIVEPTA
pPAFAH inh: pPAFAH (human) enzyme inhibition; Q13093; recombinant pPAFAH, FP-rhodamine probe fluorescence polarization; 1.5% of 330,000 active; inhibition, % at 3.39 µM;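 active = inhibition above the mean inhibition across the screen plus 3 SD, cut at about 25% in these data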;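 also: inhibitors block binding of the rhodamine activity-based probe so polarization drops; 0% = enzyme with DMSO and 100% = wells lacking pPAFAH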
PAFAH2 FP inh: inhibitors of human PAFAH2 | recombinant PAFAH2, FP-rhodamine activity probe, fluorescence polarization | inhibition, % at 3.39 µM | 0.99% of 340,000 active | AID 492956;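 active = inhibition above the mean over all tested compounds plus 3 SD, cut at about 30% in these data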;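 also: inhibitors block probe labeling of enzyme so polarization drops; 0% = enzyme with DMSO and 100% = wells lacking PAFAH2 protein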
PAFAH2 confirm: PAFAH2 (human) inhibition, confirmed. 65% of 2,300 active. inhibition, % at 3.39 µM. shares compounds with PAFAH2 FP inh. recombinant PAFAH2, FP-rhodamine activity probe, fluorescence polarization. AID 493030;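 active = mean inhibition over three repeats above a set limit taken from the earlier primary screen, cut at about 30% in these data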;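 also: inhibitor blocks binding of rhodamine activity probe so polarization falls; 0% = enzyme with DMSO and 100% = wells lacking PAFAH2 protein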
The depositor's hits bear a star; . = not tested or not shown. Most compounds without a hit are left out; they make up all but 2.6% or so of the library.

SMILES | PAFAH1B3 inh | PAFAH1B2 FP inh | PKA-R1A activ | PKA-R2B activ | pPAFAH inh | PAFAH2 FP inh | PAFAH2 confirm
COc1ccc(OC)c(/C=C/C(=O)OCC(=O)NCc2ccccc2)c1 | 3 | 0 | -4 | -3 | 6 | 46* | 28
Cc1ccc(NC(=O)COC(=O)C2CCN(c3ccc(C(F)(F)F)cn3)CC2)cc1 | 10 | 9 | -2 | -6 | 7 | 13 | .
O=C(COC(=O)c1cccc(-n2cnnn2)c1)Nc1c(Cl)cccc1C(F)(F)F | -2 | 3 | -16 | -2 | -5 | 42* | 22
CCCCCOC(=O)c1ccc(NC(=O)c2cccc(NC(=O)c3ccccc3C(=O)O)c2)cc1 | 4 | 3 | -10 | -17 | 8 | 1 | .
CCN1CCN(Cc2c(O)ccc3c2O/C(=C\C=C\c2ccccc2)C3=O)CC1 | -3 | 0 | -2 | -3 | 2 | 36* | 32*
COc1cccc(NC(=O)COC(=O)c2cc(S(=O)(=O)N3CCOCC3)ccc2C)c1 | 6 | 1 | -1 | 4 | 3 | 35* | 21
O=C(N/N=C/c1coc2ccccc2c1=O)c1cc(Br)c(O)c(Br)c1 | 4 | 5 | 1 | 0 | . | 71* | 55*
CNC[C@@H]1OCc2ccccc2-c2ccccc2C(=O)N([C@H](C)CO)C[C@@H]1C | . | . | 5 | 2 | . | . | .
COc1ccc(/C=C/C(=O)OCC(=O)NC2CCCC(C)C2C)cc1S(=O)(=O)N1CCOCC1 (configuration not stated) | -1 | 2 | -11 | 2 | 0 | 67* | 75*
CCN(CC)S(=O)(=O)c1ccc2c(c1)nc(CCC(=O)OCc1c(C)noc1C)n2C | 2 | -1 | -4 | -8 | -4 | 10 | .
Cc1ccc(S(=O)(=O)N2CCOCC2)cc1NC(=O)COC(=O)c1ccc2c(c1)OCCO2 | -7 | 2 | -7 | -7 | 12 | 70* | 59*
COc1ccc(/C=C(/NC(=O)c2ccccc2OC)C(=O)Nc2ccc(C(=O)O)cc2)cc1 | 9 | -4 | 0 | -4 | 1 | 0 | .
CCCCCCN1C[C@H](O)[C@@H](n2cc(C3CC3)nn2)C[C@@H]1c1ccc(OC)cc1 | . | . | -6 | 8 | . | . | .
O=C(COC(=O)CC1CCCC1)Nc1ccccc1[N+](=O)[O-] | 2 | -2 | -7 | -4 | 15 | 57* | 51*
COC(=O)c1sccc1S(=O)(=O)Nc1ccc(N2CCCCC2)cc1 | 3 | 0 | 1 | 8 | -4 | -5 | .
COc1ccc(C2/C(=C(/O)c3ccc4c(c3)CC(C)O4)C(=O)C(=O)N2CCCn2ccnc2)cc1OC (configuration not stated) | 4 | 4 | 6 | -12 | . | 11 | .
NC(=O)c1ccc(NC(=O)COC(=O)C2CCN(S(=O)(=O)c3cccs3)CC2)cc1 | 12 | 5 | -1 | 9 | 3 | 9 | .
Cn1cccc1/C=C1\SC(=S)N(NC(=O)c2ccccc2O)C1=O | 7 | 0 | -8 | -12 | 11 | 14 | .
CC(C)NC(=O)COC(=O)/C=C/c1ccc(F)cc1 | 5 | -3 | -15 | -1 | 1 | 36* | 22
O=C(O)CN=C(NS(=O)(=O)c1ccc(Cl)cc1)c1ccccc1 | 1 | 12 | 13 | -5 | -7 | 35* | 7
O=C(CN(C(=O)c1csnn1)c1ccccc1Cl)NC1CCCCC1 | 9 | 8 | 7 | 7 | . | 7 | .
O=C(CCc1nc2sc3c(c2c(=O)[nH]1)CCCC3)Nc1cccc(Cl)c1 | 8 | 8 | 4 | -3 | 5 | 6 | .
Cc1ccc(-c2ccc(CCC(=O)O)n2-c2ccc(O)cc2)cc1 | 6 | 13 | 2 | -12 | 21 | -5 | .
CCc1cc2c(=O)[nH]c(-c3ccncc3)nc2s1 | -3 | 5 | 0 | -5 | -1 | -4 | .
CN(C)S(=O)(=O)c1ccc(Cl)c(NC(=O)COC(=O)/C=C/c2ccc(S(=O)(=O)N3CCOCC3)cc2)c1 | 5 | -1 | 8 | 4 | -1 | 31* | 26
SMILES | PAFAH1B3 inh | PAFAH1B2 FP inh | PKA-R1A activ | PKA-R2B activ | pPAFAH inh | PAFAH2 FP inh | PAFAH2 confirm
COc1ccc(CN2CCN(C3CCC3)CC2CCO)c(C)c1C (configuration not stated) | 9 | -2 | -7 | 2 | -1 | 2 | .
O=C(O)c1cccc(N/N=C/c2ccc(F)c(F)c2)c1 | 1 | -1 | 13 | -6 | 9 | 3 | .
Oc1cc2c(cc1O)[C@H]1c3ccc(O)c(O)c3OC[C@@]1(O)C2 | 5 | 2 | 1 | 6 | -1 | 15 | .
O=C(NC(=S)NNC(=O)c1ccccc1O)c1cccc([N+](=O)[O-])c1 | 19 | 10 | 3 | -4 | 17 | 42* | 27
C/C(=N\NC(=O)Cc1cccn1C)c1ccco1 | 3 | -3 | -8 | -1 | 5 | -6 | .
O=C(NCc1ccc(F)cc1)C1CCCN(S(=O)(=O)c2ccc(Br)s2)C1 (configuration not stated) | 7 | 12 | -3 | 6 | 7 | 3 | .
CCOc1ccc(C(=O)OCC(=O)Nc2ccc(SC(F)F)cc2)cc1OCC | -2 | 0 | -11 | 1 | 11 | 80* | 77*
Cc1ccc(NC(=O)COC(=O)c2ccccc2Cl)cc1S(=O)(=O)N(C)C | 1 | -1 | -10 | -4 | 2 | 58* | 39*
CCCCCCSc1ccc([C@@H]2[C@@H]3C(=O)N(C)C(=O)[C@@H]3[C@]3(C(=O)OC)CCCCN23)cc1OC | -4 | -3 | 11 | -3 | 11 | 0 | .
COc1nc(-c2ccccc2)nc(-c2ccccc2)c1C | . | . | . | . | 5 | . | .
Cc1ccc(C(=O)OCC(=O)Nc2ccc(Cl)cn2)s1 | 9 | 4 | -7 | 2 | 8 | 71* | 63*
CC1=CC2=NC(=O)/C(=C\c3ccc(-c4cccc(Cl)c4)o3)C(=N)N2O1 | -6 | -10 | 4 | 5 | -1 | -19 | .
O=C(COC(=O)c1ccco1)NC1CCCc2ccccc21 (configuration not stated) | 10 | 1 | 1 | 1 | -2 | 39* | 15
COc1ccc(C2CC(c3ccccc3F)=NN2c2ccc(S(N)(=O)=O)cc2)cc1 (configuration not stated) | 7 | 5 | -3 | -9 | 13 | -3 | .
COc1cccc(/C=C/C(=O)OCC(=O)NCC2CCCO2)c1OC (configuration not stated) | 3 | 1 | 0 | -16 | 5 | 51* | 35*
CNc1ccc(Br)cc(C(=O)/C=C/c2cccc(Cl)c2Cl)c1=O | 15 | 10 | -2 | -14 | . | 44* | 15
